74 compounds from the supplement of paper PMC6953052 can be followed below.

Where “and” joins values, the source holds several entries; their conditions need not be identical. Identical values can stand only once. ± gives the standard deviation of the averaged measurements. Whole data set: some 1,700 compounds, median “fraction of GFP-LC3-positive cells (≥5 vesicles/cell)” near 0.058, cut for the highest 2% near 0.59. For the sample, the highest values were picked, then their nearest neighbours and some compounds at random.

The assay relates to CbCln3 +/+ GFP-LC3 cerebellar neuronal cells. Nature of the assay: fraction of GFP-LC3-positive cells (≥5 vesicles/cell); higher = more autophagosome accumulation. Put shortly: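 Wild-type or mutant CbCln3 cerebellar cells stably expressing GFP-LC3 (2 × 10^3/well, 384-well) received ~50 nL compound in DMSO by pin transfer, in duplicate, for 24 h at 33 °C. Hoechst 33342 and LysoTracker Red were added for the final 30 min before 3.2% PFA fixation and 10× imaging of three fields per well. CellProfiler counted GFP-LC3 vesicles per cell. The value is the fraction of cells with 5 or more vesicles, averaged over duplicates, with out-of-focus images excluded.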
`CCCCC/C=C\C/C=C\C/C=C\C=C\[C@@H](O)CCCC(=O)O`: the “fraction of GFP-LC3-positive cells” value was found to be 0.0555 ± 0.014. `Oc1cc2c(cc1O)CN(C(=S)NCCc1ccc(Cl)cc1)CCC2` [capsazepine]: the “fraction of GFP-LC3-positive cells” value came to 0.197. Consider `O=C(Nc1ccccc1)c1cc([N+](=O)[O-])ccc1Cl`, for which the “fraction of GFP-LC3-positive cells” value worked out at 0.0781.

In the case of `CCC(=O)[C@@]1(C)[C@H](C)C[C@H]2[C@@H]3CCC4=CC(=O)C=C[C@]4(C)[C@H]3[C@@H](O)C[C@@]21C` [Rimexolone], the “fraction of GFP-LC3-positive cells” value came to 0.0676. In the case of `CCCCNc1cc(C(=O)O)cc(S(N)(=O)=O)c1Oc1ccccc1` [Bumetanide], the “fraction of GFP-LC3-positive cells” value worked out at 0.0472. In the case of `C[C@@H](O)[C@H]1C(=O)N2C(C(=O)O)=C(SCCNC=N)C[C@H]12` [Imipenem], the “fraction of GFP-LC3-positive cells” value came to 0.032. With `CCCCCN(CCCCC)C(=O)C(CCC(=O)[O-])NC(=O)c1ccc(Cl)c(Cl)c1.[Na+]` (centres undefined) [Lorglumide sodium salt], the “fraction of GFP-LC3-positive cells” value was 0.0541.

With `Cc1[nH]c(=O)c(C#N)cc1-c1ccncc1` [Milrinone], the “fraction of GFP-LC3-positive cells” value amounted to 0.0445.

Consider `CC(N/C(=N/C#N)Nc1ccncc1)C(C)(C)C` (centres undefined) [Pinacidil], for which the “fraction of GFP-LC3-positive cells” value stood at 0.0667. Regarding `CCCCC[C@H](O)CC(=O)CCc1ccc(O)c(OC)c1`, the “fraction of GFP-LC3-positive cells” value amounted to 0.0534.

On to `CN1CCN2c3ccccc3Cc3ccccc3C2C1.Cl` (centres undefined) [Mianserine hydrochloride], for which the “fraction of GFP-LC3-positive cells” value came to 0.0536. Consider `CC(C)C[C@@H](C=O)NC(=O)[C@H](CC(C)C)NC(=O)[C@H](CC(C)C)NC(=O)OCc1ccccc1`, for which the “fraction of GFP-LC3-positive cells” value is 0.736 ± 0.077.

For `CC(C)C[C@@H](C=O)NC(=O)[C@H](CC(C)C)NC(=O)OCc1ccccc1`, the “fraction of GFP-LC3-positive cells” value is 0.0921. Turning to `CCCC[C@@H](C=O)NC(=O)[C@H](CC(C)C)NC(=O)OCc1ccccc1` [calpeptin], the “fraction of GFP-LC3-positive cells” value was found to be 0.0616. Turning to `CCCC[C@@H](C=O)NC(=O)[C@H](CC(C)C)NC(=O)OCc1ccccc1`, the “fraction of GFP-LC3-positive cells” value came to 0.088.

For the compound `CC/C(=C(/CC)c1ccc(O)cc1)c1ccc(O)cc1` [Diethylstilbestrol], the “fraction of GFP-LC3-positive cells” value was determined as 0.0323. For `O=C(/C=C/c1ccc(O)c(O)c1)O[C@@H]1C[C@](O)(C(=O)O)C[C@@H](O)[C@H]1O` [Chlorogenic acid], the “fraction of GFP-LC3-positive cells” value is 0.0755. As for `O=C(O)/C=C/c1ccc(O)c(O)c1` [Caffeic acid], the “fraction of GFP-LC3-positive cells” value came out at 0.0546. Take `O=C(/C=C/c1ccc(O)c(O)c1)OCCc1ccccc1`: the “fraction of GFP-LC3-positive cells” value was found to be 0.624.

`FC(F)(F)c1ccccc1-n1ccnc1`: the “fraction of GFP-LC3-positive cells” value came to 0.0512.

Consider `O=C(O)CCc1nc(-c2ccccc2)c(-c2ccccc2)o1` [Oxaprozin], for which the “fraction of GFP-LC3-positive cells” value was determined as 0.047.

In the case of `COc1ccc2c(c1)C(=O)N(CCc1ccc(S(=O)(=O)NC(=O)NC3CCCCC3)cc1)C(=O)C2(C)C` [Gliquidone], the “fraction of GFP-LC3-positive cells” value worked out at 0.0709. For the compound `CC(C(=O)[O-])c1cccc(Oc2ccccc2)c1.CC(C(=O)[O-])c1cccc(Oc2ccccc2)c1.CC(C(=O)[O-])c1cccc(Oc2ccccc2)c1.O.O.[Ca+2]` (centres undefined) [Fenoprofen calcium salt dihydrate], the “fraction of GFP-LC3-positive cells” value is 0.0249. The figure for `C[N+](C)(CCOc1ccccc1)Cc1ccccc1.O=C([O-])c1cc2ccccc2cc1O` [Bephenium hydroxynaphthoate] is 0.0458. As for `Cc1ccc(NC(=O)c2cccc(N(C)C)c2)cc1NC(=O)c1ccc(O)cc1`, the “fraction of GFP-LC3-positive cells” value is 0.0842 and 0.161.

Regarding `CCCCCCCC/C=C\CCCCCCCC(N)=O`, the “fraction of GFP-LC3-positive cells” value stood at 0.0449. On to `Cl.Clc1ccc(Cn2c(CN3CCCC3)nc3ccccc32)cc1` [Clemizole hydrochloride], for which the “fraction of GFP-LC3-positive cells” value amounted to 0.063. `CCN(CC)CCOc1ccc(/C(=C(/Cl)c2ccccc2)c2ccccc2)cc1.O=C(O)CC(O)(CC(=O)O)C(=O)O` [Clomiphene citrate (Z,E)]: the “fraction of GFP-LC3-positive cells” value was 0.0397. As to `CCOc1ccc(Cc2nccc3cc(OCC)c(OCC)cc23)cc1OCC.Cl` [Ethaverine hydrochloride], the “fraction of GFP-LC3-positive cells” value turned out to be 0.0346.

As for `NCCc1c[nH]cn1`, the “fraction of GFP-LC3-positive cells” value is 0.0411. The figure for `CCOC1O[C@H]([C@@H](COCc2ccccc2)OCc2ccccc2)[C@H](OCc2ccccc2)[C@H]1O` (some centres undefined) [Tribenoside] is 0.102. Consider `CCOC(=O)C1=C[C@]2(CC)CCCN3CCc4c(n1c1ccccc41)[C@@H]32` [Vinpocetine], for which the “fraction of GFP-LC3-positive cells” value stood at 0.0378.

Take `O=C(O)c1ccc(C2=C3C=CC4=[N]3->[Mn+3]35<-[N]6=C(C=CC6=C(c6ccc(C(=O)O)cc6)c6ccc2[n]63)C(c2ccc(C(=O)O)cc2)=c2ccc([n]25)=C4c2ccc(C(=O)O)cc2)cc1.[Cl-]` (centres undefined): the “fraction of GFP-LC3-positive cells” value is 0.0485. `CCCCc1ccc2[nH]c(NC(=O)OC)nc2c1` [Parbendazole]: the “fraction of GFP-LC3-positive cells” value worked out at 0.609. Take `COC(=O)Nc1nc2cc(C(=O)c3cccs3)ccc2[nH]1` [nocodazole]: the “fraction of GFP-LC3-positive cells” value came to 0.681. Take `COC(=O)Nc1nc2cc(C(=O)c3ccccc3)ccc2[nH]1` [Mebendazole]: the “fraction of GFP-LC3-positive cells” value is 0.619. With `COC(=O)Nc1nc2cc(C(=O)c3cccs3)ccc2[nH]1` [Nocodazole], the “fraction of GFP-LC3-positive cells” value stood at 0.627.

As to `CC(C(=O)O)c1ccc(C(=O)c2cccs2)cc1` (centres undefined) [Suprofen], the “fraction of GFP-LC3-positive cells” value worked out at 0.0679.

For `COC(=O)Nc1nc2cc(Sc3ccccc3)ccc2[nH]1` [Fenbendazole], the “fraction of GFP-LC3-positive cells” value is 0.24. Take `COC(=O)Nc1nc2cc(SC(C)C)ccc2[nH]1` [Methiazole]: the “fraction of GFP-LC3-positive cells” value worked out at 0.499. Regarding `CCCCCCCCCCCCCCCC(=O)NCCc1ccc(O)c(O)c1` [Palmitoyl dopamine], the “fraction of GFP-LC3-positive cells” value stood at 0.0673.

Regarding `CCCSc1ccc2[nH]c(NC(=O)OC)nc2c1` [Albendazole], the “fraction of GFP-LC3-positive cells” value came out at 0.548. Regarding `COc1ccc2cc1Oc1ccc(cc1)C[C@H]1c3cc(c(OC)cc3CCN1C)Oc1c(OC)c(OC)cc3c1[C@H](C2)N(C)CC3` [Tetrandrine], the “fraction of GFP-LC3-positive cells” value was found to be 0.0783.

For the compound `C=C(C)[C@@H]1CC[C@]2(C(=O)O)CC[C@]3(C)[C@H](CC[C@@H]4[C@@]5(C)CC[C@H](O)C(C)(C)[C@@H]5CC[C@]43C)[C@@H]12` [Betulinic acid], the “fraction of GFP-LC3-positive cells” value amounted to 0.0563. The figure for `Cc1ccsc1/C=C/C1=NCCCN1C.O=C(O)C(O)C(O)C(=O)O` [Morantel tartrate] is 0.0668; for `CCN(CC)C(=S)SSC(=S)N(CC)CC` [Disulfiram] it is 0.687; for `O=C(O)CCC(=O)c1ccc(-c2ccccc2)cc1` [Fenbufen] it is 0.0751.

With `CC[C@]1(O)C[C@@H]2CN(CCc3c([nH]c4ccccc34)[C@@](C(=O)OC)(c3cc4c(cc3OC)N(C)[C@H]3[C@@](O)(C(=O)OC)[C@H](OC(C)=O)[C@]5(CC)C=CCN6CC[C@]43[C@@H]65)C2)C1.O=S(=O)(O)O` [vinblastine], the “fraction of GFP-LC3-positive cells” value stood at 0.691. The figure for `CCCCCCCC/C=C\CCCCCCCC(=O)OC[C@@H](O)COP(=O)(O)O` is 0.039. As for `CCCCCCCC/C=C\CCCCCCCC(=O)OC[C@@H](O)COP(=O)(O)O` [Lysophosphatidic acid], the “fraction of GFP-LC3-positive cells” value stood at 0.0399.

As for `COc1cc2nc(N3CCN(C(=O)C4CCCO4)CC3)nc(N)c2cc1OC.Cl` (centres undefined) [Terazosin hydrochloride], the “fraction of GFP-LC3-positive cells” value was 0.0471. `COc1cc2nc(N3CCN(C(=O)c4ccco4)CC3)nc(N)c2cc1OC` [prazocin]: the “fraction of GFP-LC3-positive cells” value is 0.899. In the case of `COc1cc2nc(N3CCN(C(=O)c4ccco4)CC3)nc(N)c2cc1OC.Cl` [Prazosin hydrochloride], the “fraction of GFP-LC3-positive cells” value came to 0.156. Regarding `C[C@]12CC[C@@H]3c4ccc(O)cc4CC[C@H]3[C@@H]1CCC2=O` [Estrone], the “fraction of GFP-LC3-positive cells” value was 0.0194.

On to `CC(C)=CC[C@@H](O)C1=CC(=O)c2c(O)ccc(O)c2C1=O` [Shikonin], for which the “fraction of GFP-LC3-positive cells” value came to 0.7. Turning to `CC/C=C\C/C=C\C/C=C\C/C=C\C/C=C\CCCC(=O)O` [Eicosapentaenoic acid (20:5 n-3)], the “fraction of GFP-LC3-positive cells” value came out at 0.0669. `CC/C=C\C/C=C\C/C=C\C/C=C\C/C=C\CCCC(=O)O`: the “fraction of GFP-LC3-positive cells” value was found to be 0.047. For `Clc1ccc(C(Cn2ccnc2)OCc2csc3c(Cl)cccc23)c(Cl)c1.O=[N+]([O-])O` (centres undefined) [Sertaconazole nitrate], the “fraction of GFP-LC3-positive cells” value was found to be 0.0474.

With `O=C(O)c1cc(N(Cc2ccccc2O)Cc2cc(O)ccc2O)ccc1O`, the “fraction of GFP-LC3-positive cells” value worked out at 0.0412. Consider `O=C(O)c1cc(N(Cc2ccccc2O)Cc2cc(O)ccc2O)ccc1O` [Lavendustin A], for which the “fraction of GFP-LC3-positive cells” value stood at 0.0834.

Turning to `CCCCNc1c(C(=O)OCC)c(C)nc2c1cnn2CC.Cl` [Tracazolate hydrochloride], the “fraction of GFP-LC3-positive cells” value came to 0.0505. The figure for `Cc1c(OCC(F)(F)F)ccnc1CS(=O)c1nc2ccccc2[nH]1` (centres undefined) [Lansoprazole] is 0.0343; for `COC1=CC(=O)C[C@@H](C)[C@]12Oc1c(Cl)c(OC)cc(OC)c1C2=O` [Griseofulvin] it is 0.172. With `Cc1ncc(C[n+]2csc(CCO)c2C)c(N)n1.Cl.[Cl-]` [Thiamine hydrochloride], the “fraction of GFP-LC3-positive cells” value came to 0.0725. For `CC[C@H](C)C(=O)O[C@H]1C[C@@H](C)C=C2C=C[C@H](C)[C@H](CC[C@@H]3C[C@@H](O)CC(=O)O3)[C@H]21` [Mevinolin (lovastatin)], the “fraction of GFP-LC3-positive cells” value worked out at 0.203. Turning to `CC(C)(Oc1ccc(C2CC2(Cl)Cl)cc1)C(=O)O` (centres undefined) [Ciprofibrate], the “fraction of GFP-LC3-positive cells” value came out at 0.0359. As to `CCN(CC)C(=O)N1CCN(C)CC1.O=C(O)CC(O)(CC(=O)O)C(=O)O` [Diethylcarbamazine citrate], the “fraction of GFP-LC3-positive cells” value worked out at 0.0418. In the case of `CC(=O)O[C@H]1C(=O)[C@@]2(C)C([C@H](OC(=O)c3ccccc3)[C@]3(O)C[C@H](OC(=O)[C@H](O)[C@@H](NC(=O)c4ccccc4)c4ccccc4)C(C)=C1C3(C)C)[C@]1(OC(C)=O)CO[C@@H]1C[C@@H]2O` (some centres undefined) [taxol =paclitaxel] it was 0.536; in that of `CC(=O)O[C@H]1C(=O)[C@@]2(C)[C@H]([C@H](OC(=O)c3ccccc3)[C@]3(O)C[C@H](OC(=O)[C@H](O)[C@@H](NC(=O)c4ccccc4)c4ccccc4)C(C)=C1C3(C)C)[C@]1(OC(C)=O)CO[C@@H]1C[C@@H]2O` [Paclitaxel], 0.642. In the case of `CS(=O)c1ccc(-c2nc(-c3ccc(F)cc3)c(-c3ccncc3)[nH]2)cc1` (centres undefined) it was 0.023. Take `Cc1cnc(C(=O)NCCc2ccc(S(=O)(=O)NC(=O)NC3CCCCC3)cc2)cn1` [Glipizide]: the “fraction of GFP-LC3-positive cells” value was found to be 0.057. In the case of `CCOC(=O)n1ccn(C)c1=S` [Carbimazole], the “fraction of GFP-LC3-positive cells” value turned out to be 0.0518. The figure for `N=C(N)NCC1COC2(CCCCC2)O1.N=C(N)NCC1COC2(CCCCC2)O1.O=S(=O)(O)O` (centres undefined) [Guanadrel sulfate] is 0.041; for `CC/C=C/C/C=C/C/C=C/CCCCCCCCCC(=O)O` [Eicosatrienoic acid (20:3 N-3)] it is 0.0456.
